A short description of test [1]: Caspase-3/7 induction in CHO-K1 cells by small molecules, qHTS assay (AID 1346980). Further: nearly all actives have a fitted effect of over 15% in size. The method, boiled down:
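Wild-type cells were seeded at 1,500 per well and settled 5 hr at 37 C, 5% CO2, then exposed to DMSO-dissolved compounds for 17 hr. Caspase-Glo 3/7 reagent was added, and luminescence was read after 30min at room temperature.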

The target in test [2] is Nuclear receptor subfamily 1 group I member 2 (Homo sapiens) (UniProt O75469). As to the kind of experiment: Human pregnane X receptor (PXR) small molecule agonists, qHTS assay (AID 1346982). Further: nearly all actives have a fitted effect of over 35% in size. Further: potency means the concentration at half of the fitted maximal effect. An outline of the steps: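 Luminescence (ONE-Glo, 30 min RT) after 24 hr compound exposure of PXR-Luc HepG2 cells; cells rested 5 hr post-plating in 5% charcoal-stripped FBS medium.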

Test [3] deals with Acetylcholinesterase (Homo sapiens) (UniProt P22303). The test can be described thus: Acetylcholinesterase (AChE) small molecule antagonists: enzyme-based qHTS assay (AID 1347397; calls by dose curve; further: nearly all actives have a fitted effect of over 55% in size). The note with it: Potency: AChE enzyme activity inhibition. An outline of the steps:
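Recombinant human AChE, dispensed at 50 mU/mL, was preincubated with Tox21 10K compounds or DMSO vehicle for 30 min at room temperature. DTNB plus acetylthiocholine was then added, and thiocholine was measured colorimetrically after a further 10 min.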

Test [4] has the same target. The test can be described thus: Acetylcholinesterase (AChE) small molecule antagonists: fluorescence cell-based qHTS assay (AID 1347398; calls by dose curve; further: nearly all actives have a fitted effect of over 50% in size; further: potency means the concentration at half of the fitted maximal effect). The note with it: Potency: AChE activity. The method, boiled down:
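Human SH-SY5Y cells were plated overnight at 37 C, exposed to compound for 30 min at 37 C, 5% CO2, then given acetylthiocholine plus Thiolite Green for 40 min at room temperature; thiocholine fluorescence (Ex/Em 490/520 nm) reports endogenous AChE activity.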

Test [5] has the same target. The test can be described thus: Acetylcholinesterase (AChE) small molecule antagonists: enzyme-based qHTS assay with human liver microsomes (AID 1347399; calls by dose curve; further: nearly all actives have a fitted effect of over 60% in size). The settings on record: Potency: qHTS inhibition. An outline of the steps: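 Recombinant human AChE (50 mU/mL in the enzyme mix) and human liver microsomes (0.25 mg/mL final) were preincubated with compound and NADPH (0.25 mg/mL final) for 30 min at 37 C. Acetylthiocholine/DTNB was then added; thiocholine was read colorimetrically after 10 min at room temperature.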

The target in test [6] is Cytochrome P450 2D6 (Homo sapiens) (UniProt P10635). As to the kind of experiment: Cytochrome P450 Family 2 Subfamily D Member 6 (CYP2D6) small molecule antagonists: luciferase reporter qHTS assay (AID 1671196). Further: nearly all actives have a fitted effect of over 50% in size. Further: potency means the concentration at half of the fitted maximal effect. An outline of the steps: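 Inhibition of CYP2D6 was gauged by loss of luminescence, since light produced tracks the luciferin generated from a proluciferin substrate. A 10 min room-temperature preincubation preceded 1 h NADPH-supported turnover.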

Test [7] addresses Cytochrome P450 2C19 (Homo sapiens) (UniProt P33261). As to the kind of experiment: Cytochrome P450 Family 2 Subfamily C Member 19 (CYP2C19) small molecule antagonists: luciferase reporter qHTS assay (AID 1671197). Further: nearly all actives have a fitted effect of over 65% in size. Further: potency means the concentration at half of the fitted maximal effect. The method, boiled down:
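P450-Glo CYP2C19 screening system; proluciferin substrate; DMSO compound stocks; 10 min RT preincubation; NADPH regeneration, 1 h at 37C; luciferin detection reagent, 20 min RT; luminescence as RLU.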

Test [8] deals with Cytochrome P450 2C9 (Homo sapiens) (UniProt P11712). As to the kind of experiment: Cytochrome P450 Family 2 Subfamily C Member 9 (CYP2C9) small molecule antagonists: luciferase reporter qHTS assay (AID 1671198). Further: nearly all actives have a fitted effect of over 50% in size. Further: potency means the concentration at half of the fitted maximal effect. The method, boiled down: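 CYP2C9 activity was measured with a P450-Glo proluciferin substrate. Enzyme–substrate mix was held with compound for 10 min at room temperature, then NADPH regeneration solution was added for 1 h at 37C. Luciferin product was read as luminescence.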

Test [9] addresses Cytochrome P450 1A2 (Homo sapiens) (UniProt P05177). The test can be described thus: Cytochrome P450 Family 1 Subfamily A Member 2 (CYP1A2) small molecule antagonists: luciferase reporter qHTS assay (AID 1671199). Further: nearly all actives have a fitted effect of over 50% in size. Further: potency means the concentration at half of the fitted maximal effect. The method, boiled down: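 Signal from luciferin formed by CYP1A2 from a proluciferin substrate is read as luminescence, expressed in relative luminescence units. Compounds sit with enzyme 10 min, NADPH-driven reaction runs 1 h, all at room temperature.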

Test [10] deals with Voltage-gated inwardly rectifying potassium channel KCNH2 (Homo sapiens) (UniProt Q12809). As to the kind of experiment: Human Ether-a-go-go-Related Gene (hERG) channel small molecule antagonists: fluorescence cell-based qHTS assay (AID 1671200). Further: nearly all actives have a fitted effect of over 50% in size. Further: potency means the concentration at half of the fitted maximal effect. An outline of the steps: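 U2OS cells expressing the channel were plated at 1000 cells/well, incubated overnight at 37 C, then loaded with FluxOR II thallium-sensitive dye for 1 h at room temperature in the dark, with a further 10 min at room temperature before stimulation.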

Test [11] deals with Cytochrome P450 3A4 (Homo sapiens) (UniProt P08684). The test can be described thus: Cytochrome P450 Family 3 Subfamily A Member 4 (CYP3A4) small molecule antagonists: luciferase reporter qHTS assay (AID 1671201). Further: nearly all actives have a fitted effect of over 50% in size. Further: potency means the concentration at half of the fitted maximal effect. The method, boiled down: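 P450-Glo CYP3A4 system with proluciferin substrate; compounds preincubated 10 min RT with enzyme-substrate mix, then NADPH regeneration added for 1 h RT. Detection reagent 20 min, luminescence read as relative luminescence units.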

Test [12] has as its target Nuclear receptor subfamily 1 group I member 2 (Rattus norvegicus) (UniProt Q9R1A7). As to the kind of experiment: Rat pregnane X receptor (rPXR) activation by small molecules, qHTS assay (AID 1346983). Further: nearly all actives have a fitted effect of over 20% in size. The settings on record: rPXR luciferase reporter cells, One-Glo luminescence, 24 h; stronger effect = higher value. The method, boiled down: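 Cell-based rPXR luciferase reporter assay, 2,000 cells per well, rested 5hr at 37 C before compound addition in DMSO, then 24 hr at 37 C. One-Glo reagent was added and luminescence read after 30 min at room temperature.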

Where “and” joins values, the source holds several entries; their conditions need not be identical. Equal values may be shown once. Results filed as inconclusive are left out. Some structures have more than one record in an assay (separate samples or runs), and their calls can disagree. Calls of active or inactive are those of the source. Unless noted, the call rests on the fitted dose curve; in most records, active means well fitted curve in the direction sought with a large enough effect in the repeat runs; inconclusive means weak or mixed curves; inactive means no such curve, though single readings can be large; an effect the other way counts as inactive or inconclusive.
On the % scale 0 is the no-effect control and ±100 the full control effect.

Chain of Cytochrome P450 2D6 (Homo sapiens) (P10635 whole entry, looked up): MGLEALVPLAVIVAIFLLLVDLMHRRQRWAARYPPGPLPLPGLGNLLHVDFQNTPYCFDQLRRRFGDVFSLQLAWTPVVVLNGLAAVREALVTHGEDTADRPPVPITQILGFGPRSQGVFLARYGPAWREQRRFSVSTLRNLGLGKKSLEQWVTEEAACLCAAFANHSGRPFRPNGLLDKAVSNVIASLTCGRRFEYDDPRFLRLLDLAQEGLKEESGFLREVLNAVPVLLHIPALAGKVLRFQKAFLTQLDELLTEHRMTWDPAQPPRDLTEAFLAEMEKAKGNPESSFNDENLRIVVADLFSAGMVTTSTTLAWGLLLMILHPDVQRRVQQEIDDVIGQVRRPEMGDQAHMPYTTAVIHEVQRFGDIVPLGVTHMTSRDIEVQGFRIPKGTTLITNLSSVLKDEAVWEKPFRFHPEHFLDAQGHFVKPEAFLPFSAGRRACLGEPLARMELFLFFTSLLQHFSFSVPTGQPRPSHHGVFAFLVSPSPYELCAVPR
Chain of Acetylcholinesterase (Homo sapiens) (P22303 whole entry, looked up): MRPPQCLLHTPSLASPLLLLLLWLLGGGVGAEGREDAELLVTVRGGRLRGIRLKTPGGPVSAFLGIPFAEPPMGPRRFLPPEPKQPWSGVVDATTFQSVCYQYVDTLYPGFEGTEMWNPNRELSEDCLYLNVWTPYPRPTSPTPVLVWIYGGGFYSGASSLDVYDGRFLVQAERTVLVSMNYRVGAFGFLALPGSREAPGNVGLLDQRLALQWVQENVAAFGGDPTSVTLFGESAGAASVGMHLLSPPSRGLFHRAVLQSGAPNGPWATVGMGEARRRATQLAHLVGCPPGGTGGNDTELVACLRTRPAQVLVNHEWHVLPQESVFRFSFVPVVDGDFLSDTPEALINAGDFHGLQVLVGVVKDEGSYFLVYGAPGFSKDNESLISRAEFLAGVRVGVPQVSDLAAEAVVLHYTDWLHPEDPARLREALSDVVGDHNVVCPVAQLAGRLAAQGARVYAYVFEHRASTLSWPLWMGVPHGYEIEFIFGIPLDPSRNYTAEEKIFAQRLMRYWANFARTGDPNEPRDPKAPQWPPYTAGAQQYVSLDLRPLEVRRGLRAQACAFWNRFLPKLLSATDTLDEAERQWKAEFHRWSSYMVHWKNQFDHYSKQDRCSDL
Chain of Cytochrome P450 3A4 (Homo sapiens) (P08684 whole entry, looked up): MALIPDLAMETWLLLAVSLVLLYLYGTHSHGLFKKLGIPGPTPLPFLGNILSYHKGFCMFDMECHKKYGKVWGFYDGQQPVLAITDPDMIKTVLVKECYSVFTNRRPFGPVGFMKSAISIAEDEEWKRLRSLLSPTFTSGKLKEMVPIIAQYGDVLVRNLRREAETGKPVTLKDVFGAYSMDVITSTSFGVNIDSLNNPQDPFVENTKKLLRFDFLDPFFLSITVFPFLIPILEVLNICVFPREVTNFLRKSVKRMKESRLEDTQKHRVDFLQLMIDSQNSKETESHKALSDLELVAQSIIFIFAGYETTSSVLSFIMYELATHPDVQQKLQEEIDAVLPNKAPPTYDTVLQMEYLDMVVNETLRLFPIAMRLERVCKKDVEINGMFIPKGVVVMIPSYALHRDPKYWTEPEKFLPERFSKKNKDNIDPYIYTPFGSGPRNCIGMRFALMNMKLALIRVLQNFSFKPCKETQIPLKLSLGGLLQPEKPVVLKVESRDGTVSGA
Chain of Cytochrome P450 1A2 (Homo sapiens) (P05177 whole entry, looked up): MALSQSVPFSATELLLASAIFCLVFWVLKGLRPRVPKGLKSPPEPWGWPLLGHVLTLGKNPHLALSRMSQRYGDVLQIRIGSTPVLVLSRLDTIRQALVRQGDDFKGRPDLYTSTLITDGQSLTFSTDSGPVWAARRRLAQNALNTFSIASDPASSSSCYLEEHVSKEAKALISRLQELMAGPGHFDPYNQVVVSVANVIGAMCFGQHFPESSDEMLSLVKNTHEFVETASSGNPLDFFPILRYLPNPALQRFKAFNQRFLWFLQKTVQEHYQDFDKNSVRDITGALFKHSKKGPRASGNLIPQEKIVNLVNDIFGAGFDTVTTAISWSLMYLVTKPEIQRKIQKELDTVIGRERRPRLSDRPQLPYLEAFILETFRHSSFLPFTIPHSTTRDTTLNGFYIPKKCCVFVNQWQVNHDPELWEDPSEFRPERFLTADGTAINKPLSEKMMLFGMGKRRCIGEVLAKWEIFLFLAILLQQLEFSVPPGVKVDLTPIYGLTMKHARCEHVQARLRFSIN
Chain of Cytochrome P450 2C19 (Homo sapiens) (P33261 whole entry, looked up): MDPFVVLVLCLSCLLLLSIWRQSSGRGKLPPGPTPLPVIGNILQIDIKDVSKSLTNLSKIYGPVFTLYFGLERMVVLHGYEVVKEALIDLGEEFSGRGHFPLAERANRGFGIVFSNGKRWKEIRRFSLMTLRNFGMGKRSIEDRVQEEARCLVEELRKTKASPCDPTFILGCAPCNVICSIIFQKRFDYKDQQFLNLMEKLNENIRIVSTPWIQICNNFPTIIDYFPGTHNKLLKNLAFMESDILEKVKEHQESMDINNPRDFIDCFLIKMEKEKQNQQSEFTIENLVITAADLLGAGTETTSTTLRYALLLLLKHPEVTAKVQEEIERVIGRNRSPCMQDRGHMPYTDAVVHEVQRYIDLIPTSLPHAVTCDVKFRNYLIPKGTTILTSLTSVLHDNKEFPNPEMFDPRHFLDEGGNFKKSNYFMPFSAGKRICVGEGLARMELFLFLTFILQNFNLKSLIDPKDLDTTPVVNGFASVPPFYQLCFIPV
Chain of Cytochrome P450 2C9 (Homo sapiens) (P11712 whole entry, looked up): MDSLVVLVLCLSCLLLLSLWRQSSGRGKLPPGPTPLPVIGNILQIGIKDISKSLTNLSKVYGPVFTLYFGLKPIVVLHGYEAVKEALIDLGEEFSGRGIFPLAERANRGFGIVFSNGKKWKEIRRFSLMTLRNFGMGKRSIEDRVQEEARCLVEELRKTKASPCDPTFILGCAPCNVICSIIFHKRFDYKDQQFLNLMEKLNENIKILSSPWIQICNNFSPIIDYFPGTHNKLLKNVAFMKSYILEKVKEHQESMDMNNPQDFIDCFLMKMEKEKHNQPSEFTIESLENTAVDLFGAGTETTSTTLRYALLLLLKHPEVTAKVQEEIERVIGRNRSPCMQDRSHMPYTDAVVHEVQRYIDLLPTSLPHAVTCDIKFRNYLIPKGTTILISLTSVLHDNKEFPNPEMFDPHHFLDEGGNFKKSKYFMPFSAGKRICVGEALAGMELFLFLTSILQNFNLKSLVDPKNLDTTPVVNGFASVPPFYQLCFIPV
Chain of Voltage-gated inwardly rectifying potassium channel KCNH2 (Homo sapiens) (Q12809 whole entry, looked up): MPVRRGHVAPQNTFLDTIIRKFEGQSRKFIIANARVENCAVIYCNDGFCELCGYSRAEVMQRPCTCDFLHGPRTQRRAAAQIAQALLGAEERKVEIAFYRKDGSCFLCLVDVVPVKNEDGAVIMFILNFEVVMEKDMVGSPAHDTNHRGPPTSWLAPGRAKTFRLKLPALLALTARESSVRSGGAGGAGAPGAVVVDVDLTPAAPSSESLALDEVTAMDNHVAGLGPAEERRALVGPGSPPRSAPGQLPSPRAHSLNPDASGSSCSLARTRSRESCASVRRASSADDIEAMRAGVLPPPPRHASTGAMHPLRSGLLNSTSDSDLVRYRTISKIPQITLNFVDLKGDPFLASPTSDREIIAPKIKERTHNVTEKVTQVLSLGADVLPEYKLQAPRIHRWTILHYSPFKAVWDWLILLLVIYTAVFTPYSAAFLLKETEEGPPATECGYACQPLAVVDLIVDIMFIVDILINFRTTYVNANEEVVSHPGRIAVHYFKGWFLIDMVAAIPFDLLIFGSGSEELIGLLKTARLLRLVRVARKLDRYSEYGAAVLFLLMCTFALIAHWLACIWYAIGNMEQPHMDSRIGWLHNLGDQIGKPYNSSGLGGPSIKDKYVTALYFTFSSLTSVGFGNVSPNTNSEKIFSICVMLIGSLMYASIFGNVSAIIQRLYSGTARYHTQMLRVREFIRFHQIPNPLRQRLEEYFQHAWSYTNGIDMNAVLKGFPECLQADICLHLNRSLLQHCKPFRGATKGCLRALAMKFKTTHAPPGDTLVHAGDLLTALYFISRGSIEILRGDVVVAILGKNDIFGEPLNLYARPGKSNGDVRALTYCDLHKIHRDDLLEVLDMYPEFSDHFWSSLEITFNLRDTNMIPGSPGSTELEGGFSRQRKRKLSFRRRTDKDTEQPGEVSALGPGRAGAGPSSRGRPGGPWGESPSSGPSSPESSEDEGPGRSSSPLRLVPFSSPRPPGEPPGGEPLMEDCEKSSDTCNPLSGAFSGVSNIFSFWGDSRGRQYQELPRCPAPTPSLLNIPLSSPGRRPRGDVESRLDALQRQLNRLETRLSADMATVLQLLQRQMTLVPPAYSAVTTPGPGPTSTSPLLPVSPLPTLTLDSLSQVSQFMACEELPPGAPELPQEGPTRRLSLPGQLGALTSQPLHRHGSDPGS
Chain of Nuclear receptor subfamily 1 group I member 2 (Homo sapiens) (O75469 whole entry, looked up): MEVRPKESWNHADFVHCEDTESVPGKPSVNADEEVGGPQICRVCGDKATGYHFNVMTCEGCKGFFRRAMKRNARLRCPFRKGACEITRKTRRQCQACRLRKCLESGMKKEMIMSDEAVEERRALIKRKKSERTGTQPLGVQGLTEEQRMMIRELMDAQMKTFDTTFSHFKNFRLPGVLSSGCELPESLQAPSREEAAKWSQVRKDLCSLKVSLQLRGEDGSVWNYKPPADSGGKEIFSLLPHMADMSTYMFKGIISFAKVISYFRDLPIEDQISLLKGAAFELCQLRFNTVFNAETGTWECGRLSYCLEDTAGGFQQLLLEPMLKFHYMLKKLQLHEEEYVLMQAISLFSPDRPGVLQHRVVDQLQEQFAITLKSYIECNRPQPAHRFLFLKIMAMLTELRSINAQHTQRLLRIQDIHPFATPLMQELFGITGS

Take `Nc1ccc(-c2ccc(N)c(Cl)c2)cc1Cl`: the Potency entry in test [1], in test [3], in test [4], in test [5], in test [6] and in test [10] was “inactive” in each case. Also, the Potency in test [2] was 30.8 µM (active) and 9.69 µM (active); in [7], 4.01 µM (active) and 3.73 µM (active) and 5.64 µM (active); in test [8], 10.1 µM (active) and 11.8 µM (active) and 12.6 µM (active); in test [9], 1.79 µM (active) and 1.48 µM (active) and 1.42 µM (active); in test [11] it was 5.05 µM (active) and 6.63 µM (active) and 7.96 µM (active).
On to `CC[n+]1ccccc1`, for which the Potency entry in test [1], in test [3], in test [4], in test [5], in test [6] and in [9] was “inactive” in each case. Also, the Potency entry in [10] and in test [11] was “inactive” throughout. Also, the Potency entry was “inactive and 1.21 µM (active)” in [2]; “inactive and 3.96 µM (active)” in test [7]; “inactive and 9.94 µM (active)” in [8].
As for `O=C(O)CC(O)(CC(=O)O)C(=O)O`, the Potency entry in [1], in [6] and in test [10] was “inactive” throughout.
As for `CCn1cc[n+](C)c1C`, the Potency result in [1], in test [2], in test [3], in test [4], in [5] and in [6] was “inactive” each time. Besides, the Potency result in test [7], in test [8], in test [9], in test [10] and in [11] was “inactive” throughout.
On to `CCCC[N+]1(C)CCCCC1`, for which the Potency result in [1], in test [2], in test [3], in [4], in test [5] and in test [6] was “inactive” in each case. Moreover, the Potency result in test [7], in [8], in [9], in [10] and in test [11] was “inactive” in each case.
`CCCCCCCCCCn1cc[n+](C)c1`: the Potency result in [1], in test [5] and in test [11] was “inactive” throughout. Besides, the Potency is 35.7 µM (active) [middle of 6 runs] in test [4]; 40.3 µM (active) and 3.26 µM (active) and inactive in test [7]; 5.7 µM (active) and inactive and 32.6 µM (active) in [8]; 36 µM (active) and 32.6 µM (active) in test [9].
Turning to `CC[N+](CC)(CC)CC`, the Potency entry in [1] and in test [10] was “inactive” throughout. Besides, in test [12], the max activation is -1.28% (inactive).
As to `Cc1cc(Cl)ccc1N`, the Potency entry in [1], in test [2] and in test [10] was “inactive” throughout. In addition, the Potency in test [6] is 23 µM (active) and inactive and 22.4 µM (active); in test [7], 20.5 µM (active) and 31 µM (active) and 22.4 µM (active); in [8] it was 28.9 µM (active) and 24.6 µM (active) and 25.2 µM (active); in test [9], 11.5 µM (active) and 9.8 µM (active) and 7.96 µM (active).
As for `COP(=O)(OC)C(O)C(Cl)(Cl)Cl` (stereo not given), the Potency entry in [1] and in test [10] was “inactive” in each case.
As to `O=c1nc(O)n(Cl)c(=O)n1Cl`, the Potency entry in [1], in test [2], in test [3], in [4], in test [5] and in [7] was “inactive” each time. For the same molecule, the Potency entry in test [8], in [9], in test [10] and in [11] was “inactive” throughout. In addition, the Potency entry in test [6] was “inactive and 1.26 µM (active)”.
Consider `O=C(O)CCl`, for which the Potency entry in test [1], in test [2], in test [3], in test [4], in test [5] and in [6] was “inactive” in each case. For the same molecule, the Potency result in test [7], in test [8], in [9], in test [10] and in test [11] was “inactive” each time.
As to `CNC`, the Potency entry in test [1], in test [2], in [3], in test [4], in test [5] and in test [6] was “inactive” each time. Further, the Potency entry in test [7], in [8], in [9], in test [10] and in [11] was “inactive” in each case.
Turning to `CC[N+]1(C)CCCC1`, the Potency entry in test [1], in test [2], in [3], in test [4], in test [5] and in test [8] was “inactive” in each case. Further, the Potency entry in test [9] and in test [11] was “inactive” each time. In addition, the Potency is 6.3 nM (active) and inactive in test [6]; “inactive and 31.8 µM (active)” in test [7]; “inactive and 21.9 µM (active)” in test [10].
Regarding `N#CS`, the Potency result in test [1] and in [10] was “inactive” throughout.
As for `O=C(O)c1ccccc1O`, the Potency entry in [1] and in [10] was “inactive” each time.
Turning to `CCCCCCCCCCCCCCCCn1cc[n+](C)c1`, the Potency result in [1] and in test [5] was “inactive” throughout. For the same molecule, the Potency in [2] is 7.86 µM (active) and inactive and 6.13 µM (active); in test [9], 36.4 µM (active) and inactive and 71.2 µM (active).
As to `CCCCCCn1cc[n+](C)c1`, the Potency result in test [1], in test [8], in test [9], in [10] and in test [11] was “inactive” each time. Also, the Potency result in test [2] is “inactive and 12.4 µM (active) and 7.57 µM (active)”; in test [7] it was “inactive and 23.4 µM (active)”.
Take `CCCCn1cc[n+](C)c1`: the Potency entry in [1] and in [10] was “inactive” throughout.
Turning to `O=S(=O)(O)O`, the Potency result in [1] and in test [10] was “inactive” in each case.
In the case of `CCCCCCCCCCCCn1cc[n+](C)c1`, the Potency entry in [1] was “inactive”. The Potency in test [8] is 9.01 µM (active) and inactive and 64.3 µM (active); in test [11], 80.3 µM (active) and inactive.
For the molecule `COc1ccccc1N`, the Potency result in test [1], in [2], in test [8] and in test [10] was “inactive” throughout. For the same molecule, the Potency in test [6] was 17.8 µM (active) and 35.7 µM (active) and 12.6 µM (active); in [9], 39.9 µM (active) and 32.3 µM (active) and 35.6 µM (active); in test [11], 22.4 µM (active) and inactive and 28.3 µM (active).
For `CCCCCCCCCCCC(=O)O`, the Potency result in test [1], in test [2], in test [3], in test [4], in test [5] and in [6] was “inactive” each time. Moreover, the Potency entry in test [9], in [10] and in test [11] was “inactive” throughout. Further, the Potency in test [7] is 79.9 µM (active) and inactive; in test [8], 102 µM (active).

The values are drawn from PubChem BioAssay (Tox21).
